Bioassay records from PubChem.
An excerpt weighted towards active compounds, which were near 7.5% of everything screened.
HCMV inh: blocks human cytomegalovirus replication; HFF cells, HCMV-luciferase reporter, 72 h; stronger effect = lower value; activity change, negative = inhibition, % at 57.5 µM; actives 4.5% (n = 410,000); AID 1259415; in the data active means activity change below about -60%; inconclusive means no clear call, values can overlap the other calls; inactive means above about -39%
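Two compound doses tested in HFFs infected with HCMV-luciferase, MOI 1 PFU/cell, 72 h at 37C. Lysate luminescence read with OneGlo; data normalized against buffer-only and 10uM Salinomycin inhibitor controls.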
VACV mCherry inh: vaccinia inhibition (mCherry reporter); Vaccinia virus mCherry reporter infection, fluorescence; Potency, µM (titrated, usually from 36.5 µM), for inactives: at the top dose activity change, negative = inhibition, hits mostly inhibitors; actives 0.63% (n = 310,000); AID 720579; calls by dose curve; tested in A549 cells; further: potency means the concentration at half of the fitted maximal effect; nearly all actives have a fitted effect of over 35% in size
Giardia FBPA inh: inhibitors of Giardia lamblia fructose-1,6-bisphosphate aldolase | AID 2451 | A8B2U2 | purified Giardia FBPA | actives 0.71% (n = 290,000) | Potency, µM (series often up to 59.6 µM), without a hit: at the top dose activity, negative = inhibition, actives largely listed as inhibitors; further: potency means the concentration at half of the fitted maximal effect; nearly all actives have a fitted effect of over 55% in size
Target sequence (A8B2U2 whole entry, looked up): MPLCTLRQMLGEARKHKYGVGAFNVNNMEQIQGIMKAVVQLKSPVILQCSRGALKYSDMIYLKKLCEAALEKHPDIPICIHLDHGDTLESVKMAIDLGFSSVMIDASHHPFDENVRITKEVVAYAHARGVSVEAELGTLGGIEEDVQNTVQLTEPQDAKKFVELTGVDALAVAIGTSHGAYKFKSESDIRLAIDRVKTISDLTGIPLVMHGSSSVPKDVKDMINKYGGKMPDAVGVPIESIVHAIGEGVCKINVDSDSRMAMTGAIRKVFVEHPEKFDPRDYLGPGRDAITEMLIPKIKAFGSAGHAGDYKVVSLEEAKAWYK
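40 nM FBPA preincubated 10 min at RT with compound (up to 57.5 uM final), then substrate plus GAPDH/TPI/NAD/arsenate coupling and diaphorase/resazurin added. Fluorescence read after 20 min at RT, 525/598 nm.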
VACV Venus inh: inhibitors of vaccinia virus (Venus reporter); Vaccinia virus Venus reporter expression, fluorescence; actives 0.46% (n = 330,000); Potency, µM (series often up to 36.5 µM), inactives show top-dose activity change, negative = inhibition, actives largely listed as inhibitors; calls by dose curve; tested in A549 cells; further: potency means the concentration at half of the fitted maximal effect; nearly all actives have a fitted effect of over 30% in size
HCV inh: HCV inhibition; actives 3.4% (n = 340,000); Potency, µM (series often up to 41.8 µM), inactives show at the highest dose activity change, negative = inhibition, hits mostly inhibitors; AID 651820; Huh7.5.1 HCVcc-Cre infection, luciferase reporter, 44 h; further: potency means the concentration at half of the fitted maximal effect
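A cell-based infection assay in which seeded cells (1,000 per well) receive test compound after 4 h, are inoculated with HCVcc-Cre at approximately 0.5 moi, and are incubated 44 h before luminescence detection.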
FMDV inh: blocks foot and mouth disease virus; FMDV antiviral cell-based qHTS; actives 1.2% (n = 410,000); Potency, µM (highest dose often 57.9 µM), without a hit: at the highest dose activity change, negative = inhibition, most hits filed as inhibitors; calls by dose curve; tested in HEK293T cells; further: read-out not given here; potency means the concentration at half of the fitted maximal effect; nearly all actives have a fitted effect of over 45% in size
* marks the source's active call; other numbers are inactive results; i = inactive; ? = inconclusive; nt = no result shown; [ ] = remark or other dose. Unless noted, the call rests on the fitted dose curve; in most records, active means well fitted curve in the direction sought with a large enough effect; inconclusive means small, poorly fitted or top-dose-only effect, or another doubt; inactive means no such curve, though single readings can be large; an effect the other way counts as inactive or inconclusive. On the % scale 0 is the no-effect control and ±100 the full control effect.

SMILES | HCMV inh | VACV mCherry inh | Giardia FBPA inh | VACV Venus inh | HCV inh | FMDV inh
Cc1ccc(OCCn2cc(C(=O)O)c3ccccc32)cc1 | 4 | -11% | 6% | -2% | 10% | -5%
COc1nc(N)nc(NC(=O)c2cccs2)c1N=O | -78* | -4%[7.34 µM] | nt | -3%[7.34 µM] | -5% | ?
COc1ccccc1/C=C/c1nc(C#N)c(NCCc2ccccc2)o1 | -7 | -1% | nt | 1% | nt | -6%
O=C(NCCc1c[nH]c2ccccc12)C1CCC(Cn2c(=S)[nH]c3ccccc3c2=O)CC1 (centres undefined) | -68* | nt | 5% | nt | 4.5µM* | -5%
CN1N=C(N)c2cn(C3OC(COP(=O)(O)O)C(O)C3O)c3ncnc1c23 (centres undefined) | -70* | ? | nt | -8% | ? | -13%
COc1cc2c(cc1OC)/C(=C/c1ccc(Cl)cc1)C(=O)OC2 | 0 | i | -4% | -3% | -5% | 40µM*
COC(=O)c1ccc(NC(=O)c2nc(S(=O)(=O)Cc3cccc(C)c3)ncc2Cl)cc1 | -101* | ? | -5% | ? | ? | 28µM*
CCS(=O)(=O)CCSc1nc(-c2ccc(Br)cc2)cc(-c2ccccc2)c1C#N | 16 | i | nt | -9% | nt | -25%
CC1CCCC(C)N1C(=O)c1ccc2c(c1)S(=O)(=O)c1ccccc1C2=O (centres undefined) | -32 | -11% | 8% | -11% | 9% | -2%
CCSc1nn(CC(=O)Nc2cccc(Cl)c2)c(N)c1S(=O)(=O)c1ccc(OC)cc1 | -4 | -25% | nt | -14% | nt | -2%
CCOc1ccc(C(NC(=O)c2ccco2)c2ccc(OC)c(OC)c2)cc1 (centres undefined) | 56 | -9% | 15% | -10% | 4% | nt
COc1ccc(CNC(=O)[C@H](C)[C@H]2C[C@]2(C)[C@H](NC(=O)OCc2ccccc2)c2ccccc2)cc1OC | nt | nt | 2% | nt | nt | nt
COc1ccc(Nc2nnc(-c3ccc(C)c(S(=O)(=O)N4CCN(C)CC4)c3)c3ccccc23)cc1 | -99* | -18% | nt | ? | nt | 2%
CCn1c(NCc2ccco2)nc2c1c(=O)n(C)c(=O)n2C | 24 | nt | 0% | nt | 7% | -22%
Cc1c(N2C(=O)/C(=C/C3CC=CCC3)SC2=S)c(=O)n(-c2ccccc2)n1C (centres undefined) | 17 | -12% | ? | -24% | 1% | 18µM*
Cc1ccc(-c2nnc(SCC(=O)N(C)C)nc2-c2ccc(C)cc2)cc1 | -60* | -15% | 6% | 5% | -13% | 27%
CC(=O)c1cc2c(cc1NC(=O)Cc1ccsc1)OCO2 | 44 | nt | nt | nt | 5.6µM* | -6%
N#CCCN(C(=O)COC(=O)c1cccc(S(=O)(=O)N2CCCCCC2)c1)c1ccc(F)cc1 | -22 | i | nt | -10% | -21% | -24%
CCOC(=O)C1CCCN(S(=O)(=O)c2ccc3c(c2)N(C(C)=O)CCO3)C1 (centres undefined) | 5 | nt | 8% | nt | 12% | -1%
CC(Sc1ncnc2ccccc12)C(=O)Nc1ccc2c(c1)OCCO2 (centres undefined) | -73* | ? | 0% | ? | 13µM* | 16µM*
Cc1c(C(=O)NCc2ccccc2C(F)(F)F)sc(=O)n1Cc1cccc(C(F)(F)F)c1 | -16 | i | nt | -6% | nt | -16%
CCOc1ccccc1CNc1ccc(N2CCOCC2)c(C(=O)O)c1 | 24 | nt | -1% | nt | -20% | 8%
CCc1ccccc1N(C)C(=O)c1cc2c(=O)oc3ccccc3c2s1 | -9 | -9% | nt | 2.5µM* | nt | ?
CCOC(=O)[C@@H]1[C@H]2COc3ccc(Br)cc3[C@@H]2N2C(=O)N(c3ccc(Br)cc3)C(=O)[C@]12C | 1 | i | -5% | -13% | -3% | -26%
COc1ccccc1NC(=O)CC1Nc2ccccc2NC1=O (centres undefined) | 72 | nt | -12% | nt | 10µM* | -6%
SMILES | HCMV inh | VACV mCherry inh | Giardia FBPA inh | VACV Venus inh | HCV inh | FMDV inh
COCCNC(=O)c1cccc(S(=O)(=O)N2CC3(C)CC2CC(C)(C)C3)c1 (centres undefined) | -16 | i | nt | -12% | 23% | -8%
COC(=O)c1cn(C(=O)c2ccccc2Cl)c2ccccc12 | -64* | -9% | 1% | -12% | ? | -23%
COc1cc(CNC2CCCC2)cc(Cl)c1OCc1ccc(F)cc1 | 34 | nt | -1% | ? | 1.3µM* | -27%
CCCc1cc(N2CCN(c3ccc(OC)cc3)CC2)n2cnnc2n1 | -78* | ? | nt | ? | nt | ?
Cc1ccc(-n2nc3c(=O)n(CC(=O)NC(C)CCc4ccccc4)nc(C)c3c2C)cc1 (centres undefined) | nt | nt | 5% | nt | 2.2µM* | ?
CC(NC(=S)Nc1ccccc1OC(F)F)C(C)(C)C (centres undefined) | -65* | -5% | -7% | -5% | 4% | 7%
Cc1cccc(C)c1NC(=S)N1CCC(N(C)CC2CCCO2)CC1 (centres undefined) | -13 | nt | 2% | nt | 21% | -1%
Cc1cccc(CNc2ncnc3ccc(-c4ccccc4C#N)cc23)c1 | nt | 29% | 0% | 20% | nt | -17%
COc1ccc(Cl)cc1NC(=O)CCS(=O)(=O)c1cccc2nonc12 | -86* | i | nt | -23% | nt | 4%
Cc1nc2cc(-c3ccsc3-n3c(C)ccc3C)[nH]n2c(=O)c1Cl | -12 | -11% | ? | 6% | 20% | 32µM*
Cc1ccc(-c2nn(-c3ccccc3)cc2/C=N/NC(=O)CSc2nnc(C)n2-c2ccccc2)cc1 | 39 | nt | 1% | ? | 14µM* | 19%
Cc1cc(NCCN2CCOCC2)c2ccc3ccccc3c2n1 | -69* | nt | 1% | nt | -18% | 4%
Cc1ccc(NC(=O)c2c(C)oc3ccc(O)c(CN(C)Cc4ccccc4)c23)c(C)c1 | -67* | -23% | nt | -22% | nt | -23%
CCCN1CCN(CCCNC(=S)Nc2ccc3nc(N4CCN(CC)CC4)cc(C)c3c2)CC1 | ? | nt | 1% | nt | ? | 3%
CCOC(=O)COc1ccccc1/C=C\[N+](=O)[O-] | nt | ? | -10% | ? | ? | 14µM*
Cc1nc(C)c(/C(O)=C/c2nc3ccc([N+](=O)[O-])cc3oc2=O)o1 | nt | nt | 13µM* | nt | nt | nt
CCCc1c(-c2ccc(F)cc2F)ncn1Cc1cccc(-c2ccccc2)c1 | -87* | ? | nt | ? | nt | ?
